miR-21 reporter – qHTS Assay for Modulators of miRNAs and/orActivators of miR-21 | HeLa miR-21 FLuc reporter, luciferase, 48 h | Potency, µM (series often up to 38.3 µM), without a hit: at the top dose activity change, positive = activation, usual class: activators | 340,000 tested, under 10 active;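 note: % of control where 0% means no effect; miR-21 action dims this reporter so a rising signal means less miR-21 action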
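HeLa miR-21-FLuc reporter line, endogenous miR-21; 2000 cells/well in DMEM/10% FBS; compound titration up to ~40uM final, 48 h, 37 degree Celsius; luciferase detection reagent, 15 min lysis, CCD luminescence.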
PINK1 modulator – A Quantitative High throughput Screen to Identify Chemical Modulators of PINK1 Expression; PINK1 immunofluorescence, high-content cytometry, 24 h; Potency, µM (highest dose often 76.6 µM), without a hit: at the highest dose activation (PINK1 increase), hits mostly activators; 410,000 compounds, 0.2% hits; AID 624263, 2012; active = well fitted activation curve with a large enough effect; inconclusive = small, poorly fitted or top-dose-only effect; cell line not stated here; note: potency is the fitted concentration of half-maximal effect; % of control where 0% means no effect; nearly all actives have a fitted effect of over 65% in size
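Fluorescence from anti-PINK1 antibody, together with nuclear and cell stains, was scanned on a laser-scanning cytometer. Before staining, stable-line cells were incubated 24 hours with compounds at 5 concentrations; primary antibody 12 h at 10 degrees C.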
TCR activator – Activators of T cell receptors: qHTS campaign; Potency, µM (doses to about 9.22 µM), for inactives: top-dose activation of IL-2 secretion, most hits filed as activators; AID 504894, 2011; primary human leukocytes, anti-CD3, IL-2 HTRF, 48 h; 330,000 tested, under 10 active; note: % of control where 0% means no effect
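Activity was scored as IL-2 release from primary human leukocytes given only a TCR signal (a-CD3 beads) plus compound for 48 hr. Detection used a two-antibody HTRF format read at 665nm.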
RXFP1 ag – qHTS Assay for Agonists of the Relaxin Receptor RXFP1; Relaxin receptor 1 (Homo sapiens), Q9HBX9; HEK293T-RXFP1 cAMP TR-FRET, 30 min; response scale: percent of porcine relaxin response, buffer zero; Potency, µM (series often up to 57.5 µM), without a hit: at the top dose activation, hits mostly activators; 370,000 compounds, 0.3% hits; note: potency is the fitted concentration of half-maximal effect; % is set by controls: 0 for no effect and ±100 for the full control effect; nearly all actives have a fitted effect of over 60% in size
Target sequence (Q9HBX9 whole entry, looked up): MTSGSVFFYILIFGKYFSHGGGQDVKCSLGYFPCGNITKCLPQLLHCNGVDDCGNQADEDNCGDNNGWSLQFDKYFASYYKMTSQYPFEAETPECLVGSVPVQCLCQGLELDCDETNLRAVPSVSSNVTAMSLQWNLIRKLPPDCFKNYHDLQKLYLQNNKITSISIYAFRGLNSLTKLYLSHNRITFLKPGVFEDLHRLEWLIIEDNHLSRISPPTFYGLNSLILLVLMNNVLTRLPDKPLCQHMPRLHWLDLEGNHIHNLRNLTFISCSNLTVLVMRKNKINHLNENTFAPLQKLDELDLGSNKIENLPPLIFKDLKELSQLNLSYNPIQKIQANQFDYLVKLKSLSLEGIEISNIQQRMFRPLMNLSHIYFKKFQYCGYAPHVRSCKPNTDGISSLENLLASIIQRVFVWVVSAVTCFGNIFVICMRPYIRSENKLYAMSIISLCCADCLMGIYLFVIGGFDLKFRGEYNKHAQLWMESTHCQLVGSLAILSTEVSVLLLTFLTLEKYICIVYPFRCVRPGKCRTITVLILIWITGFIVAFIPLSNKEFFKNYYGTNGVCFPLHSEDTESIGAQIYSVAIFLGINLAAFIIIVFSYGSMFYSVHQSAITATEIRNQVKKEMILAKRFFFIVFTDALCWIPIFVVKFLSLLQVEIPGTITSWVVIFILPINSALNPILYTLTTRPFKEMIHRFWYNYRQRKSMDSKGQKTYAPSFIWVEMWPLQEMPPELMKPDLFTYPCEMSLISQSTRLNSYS
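Agonist response is measured as cAMP accumulation in an RXFP1-transfected HEK293T line under PDE4 inhibition. Values are scaled between buffer-only and 29 nM porcine relaxin, and EC50s come from standard Hill equation fits.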
IL-2 act – qHTS of IL-2 Activators. IL-2 activation reporter assay, cell-based qHTS; stimulated with anti-CD3/CD4/CD28 beads; in transgenic mouse T cells. activation, % (series mostly up to about 46 µM). 360,000 compounds, 0.065% hits; in the data active = activation above about 50%; inconclusive = mostly about 30% to 49%; note: 0% is about no effect
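Readout is EGFP and DsRed signal by fluorescent plate cytometry after 18 h at 37 degrees C. Transgenic mouse T cells (750/well) received compound for 60 min before bead stimulation (anti-CD3, anti-CD4, anti-CD28); memory T cells served as non-tolerant control.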
RXFP1 antag – qHTS Assay for Antagonists of the Relaxin Receptor RXFP1; Relaxin receptor 1 (Homo sapiens), Q9HBX9; HEK293-RXFP1, relaxin-stimulated cAMP HTRF, 30 min; active compounds read low; activity change, negative = inhibition, % at 57.5 µM; 350,000 compounds, 0.59% hits; AID 1259400, 2018;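 active = activity change of -60% or lower, but not beyond a set lower limit; inconclusive = change between -60% and -40%, or beyond the set limit; inactive = change above -40%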; note: % is set by controls: 0 for no effect and ±100 for the full control effect
* = called active by the depositor; ? = inconclusive; . = not tested or not shown; ! = not confirmed by another sample; [ ] = remark or other dose. Only some compounds are listed: those with a hit (about 0.78% of all), similar ones and a draw of the others. Unless noted, calls come from the whole dose curve; as a rule, active = well fitted curve in the direction sought with a large enough effect; inconclusive = small, poorly fitted or top-dose-only effect, or another doubt; inactive = no such curve, though single readings can be large; an effect the other way counts as inactive or inconclusive.

SMILES	miR-21 reporter	PINK1 modulator	TCR activator	RXFP1 ag	IL-2 act	RXFP1 antag
O=C(NNc1cc(Br)c(O)c(Br)c1)c1ccccc1	5.1%	11.2%	2.1%	-0.4%	-6.2	-96.4*
CCCCNC(=O)CSc1nc2cc3c(cc2c(=O)n1CCCC(=O)NCCc1ccc(OC)c(OC)c1)OCO3	6.3%	2.7%	-28.2%	0.9%	-0.4	-75.9*!
O=C(Nc1ccccc1)Nc1cc(OCC(F)(F)F)cc(OCC(F)(F)F)c1	?	1.7%	-3.4%[46.1 µM]	-0.2%	-6.6	-72.2*
CCCc1nc2cccnc2n1C1CCN(C(=O)CC2NC(=O)c3ccccc32)CC1 (stereo not given)	.	1.3%	.	.	.	.
N#C/C(=C\c1ccc(O)cc1)c1nc2ccccc2o1	-38.1%	?	7.4%	-0.1%	57.3*	8.7
Cc1ccc(-n2nnc3c(=O)oc4ccccc4c32)cc1	-1.0%	-2.6%	2.9%	-1.7%	-0.1	-88.7*
COc1cc(=O)n2c(c1C(=O)NCc1ccsc1)CCN(Cc1nc3ccccc3[nH]1)CC2	.	1.7%	.	.	.	.
FC(F)(F)c1cnc(-c2cc3c(c(OCC4CCCO4)c2)OCCN(Cc2cccn2-c2nccs2)C3)c(Cl)c1 (stereo not given)	.	-0.5%	.	.	.	.
O=C(c1ccc(-c2ccc([N+](=O)[O-])cc2)o1)N1CCCCCCC1	.	-1.4%	-2.1%	0.6%	0.2	-71.5*
COc1ccc(NC(=O)Cc2ccc(Cl)c(Cl)c2)cn1	-17.5%	-0.9%	2.7%	0.8%	-4.2	3.0
Cc1ccc(-n2c(=O)c3ccc(C(=O)NCc4ccccc4Cl)cc3n(Cc3cccc(F)c3)c2=O)cc1	-6.2%	-5.0%	.	31.6µM*	.	.
COc1ccc(C(=O)NCCN2CCN(C(=O)c3ccc(OC)c(OC)c3)CC2)cc1OC	0.2%	2.2%	-1.2%	2.7%	1.2	-7.2
CCC(Sc1nncn2c1cc1oc(C)cc12)C(=O)Nc1ccc(F)cc1 (stereo not given)	0.4%	-0.8%	.	22.0%	.	-18.5
O=S(=O)(/N=S1/CC=CCN1S(=O)(=O)c1ccccc1)c1ccccc1 (stereo not given)	25.3%	-0.1%	2.4%	-0.7%	-0.8	-72.0*
CC(=O)n1c(C=Nc2ccc(Cl)cc2)c(O)c2ccccc21	-18.1%	?	-1.5%	-2.4%	83.7*	-19.1
O=C(c1ccccc1C(F)(F)F)N1CCOc2c(cc(-c3nc4ccccc4s3)cc2OC2CCOC2)C1 (stereo not given)	.	-0.6%	.	.	.	.
CC1(C(=O)Nc2nc3ccccc3s2)CC1(Br)Br (stereo not given)	-69.2%	0.5%	-0.7%	20µM*	-2.8	-0.9
Cc1ncc2c(c1CNS(=O)(=O)N(C)C)CCN(C(=O)c1ccc(F)cc1Cl)C2	.	-0.1%	.	.	.	.
CSc1ccc2c(c1)C(N1CCN(C)CC1)Cc1ccc(F)cc1S2 (stereo not given)	.	-2.0%	-5.2%	.	0.4	?
CCN(CC)CCCN(C(=O)c1ccco1)c1nc(-c2ccc(Cl)cc2)cs1	2.6%	-1.5%	2.5%	1.4%	-3.6	-96.5*
COc1cc2c(cc1OC)C(=O)CC2	.	.	.	.	.	6.3
N#CC1=C2SCN(Cc3ccccc3)CN2C(=O)CC1c1cccs1 (stereo not given)	-2.9%	2.8%	-10.1%	25.1µM*	-1.1	7.4
COCc1c(C(=O)N2CCCC(C)C2)cnn1-c1nccc(-c2cc(C)sc2C)n1 (stereo not given)	.	2.1%	.	.	.	.
